# Test results reported in PubChem BioAssay (EPA / NIEHS).
# Records with an inconclusive call do not appear. Calls of active or inactive are those of the source. How the source made its calls, unless noted: active means hit-call score of the fitted dose curve at least 0.9, where 1 is the maximum; inactive means score below 0.9.
# Legend:
# [1] = target: Glucocorticoid receptor (Homo sapiens) (UniProt P04150); assay: ATG_GR_TRANS: Attagene TRANS-FACTORIAL HepG2 Assay for human Glucocorticoid Receptor (GR) (AID 2282978; active means hit-call score of the fitted dose curve at least 0.9, where 1 is the maximum;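 further: activators score as hits since higher reporter transcript over DMSO is fitted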); conditions: HepG2 Attagene TRANS GR reporter, mRNA transcription
# Chain of Glucocorticoid receptor (Homo sapiens) (P04150 whole entry, looked up, the tested form may be a part): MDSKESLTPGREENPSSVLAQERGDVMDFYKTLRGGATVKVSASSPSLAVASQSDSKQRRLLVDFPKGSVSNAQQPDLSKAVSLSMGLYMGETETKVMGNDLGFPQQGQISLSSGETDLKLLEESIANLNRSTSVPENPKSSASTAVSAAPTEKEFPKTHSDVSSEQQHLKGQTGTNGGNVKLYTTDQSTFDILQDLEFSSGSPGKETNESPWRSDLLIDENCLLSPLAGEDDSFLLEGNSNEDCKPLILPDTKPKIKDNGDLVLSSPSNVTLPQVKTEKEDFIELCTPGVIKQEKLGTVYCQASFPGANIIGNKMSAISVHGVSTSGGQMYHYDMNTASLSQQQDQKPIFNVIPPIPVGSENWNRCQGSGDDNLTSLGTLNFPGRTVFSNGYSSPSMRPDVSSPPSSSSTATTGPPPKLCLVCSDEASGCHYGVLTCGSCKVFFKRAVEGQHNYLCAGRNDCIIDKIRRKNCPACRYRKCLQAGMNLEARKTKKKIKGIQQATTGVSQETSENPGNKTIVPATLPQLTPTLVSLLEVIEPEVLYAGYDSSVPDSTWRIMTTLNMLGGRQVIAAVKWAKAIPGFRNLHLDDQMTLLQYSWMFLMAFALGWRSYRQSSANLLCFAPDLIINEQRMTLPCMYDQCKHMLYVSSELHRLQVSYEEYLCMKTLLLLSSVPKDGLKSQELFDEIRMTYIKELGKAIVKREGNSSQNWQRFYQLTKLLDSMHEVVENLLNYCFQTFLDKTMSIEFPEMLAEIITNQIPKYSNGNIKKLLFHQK
# Summary of the method: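 HepG2 transient transfection, multiple reporter units, GAL4-UAS under NR-GAL4 chimera control. 24 h treatment. Reporter mRNA by RT-PCR/CE fluorescence, DMSO as negative control.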
# [2] = target: Bile acid receptor (Homo sapiens) (UniProt Q96RI1); assay: ATG_FXR_TRANS: Attagene TRANS-FACTORIAL HepG2 Assay for Farnesoid X Receptor (FXR) (AID 2282979; active means hit-call score of the fitted dose curve at least 0.9, where 1 is the maximum;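 further: hits raise reporter mRNA above DMSO so AC50 marks FXR activation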); conditions: HepG2 Attagene TRANS FXR-GAL4 reporter transcription
# Chain of Bile acid receptor (Homo sapiens) (Q96RI1 whole entry, looked up, the tested form may be a part): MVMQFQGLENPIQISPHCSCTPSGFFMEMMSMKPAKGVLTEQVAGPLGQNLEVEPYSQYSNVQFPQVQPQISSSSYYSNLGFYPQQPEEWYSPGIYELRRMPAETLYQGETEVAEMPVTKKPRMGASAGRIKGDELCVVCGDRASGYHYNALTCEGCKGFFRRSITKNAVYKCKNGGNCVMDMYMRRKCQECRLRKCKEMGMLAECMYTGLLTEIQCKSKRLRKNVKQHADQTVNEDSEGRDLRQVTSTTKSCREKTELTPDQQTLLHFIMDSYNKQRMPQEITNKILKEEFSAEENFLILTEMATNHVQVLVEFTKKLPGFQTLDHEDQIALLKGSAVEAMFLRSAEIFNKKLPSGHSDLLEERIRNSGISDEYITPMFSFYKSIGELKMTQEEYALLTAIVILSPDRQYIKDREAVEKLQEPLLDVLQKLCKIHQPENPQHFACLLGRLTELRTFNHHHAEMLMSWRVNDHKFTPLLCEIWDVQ
# Summary of the method: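 HepG2 cells transiently transfected with reporter constructs in which a chimeric FXR-GAL4 protein drives a GAL4-UAS reporter; 24 h compound exposure. Reporter mRNA measured by RT-PCR, FAM labelling, HpaI digestion and capillary electrophoresis; gain-of-signal versus DMSO.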
# [3] = target: Oxysterols receptor LXR-beta (Homo sapiens) (UniProt P55055); assay: ATG_LXRb_TRANS: Attagene TRANS-FACTORIAL HepG2 Assay for human Liver X Receptor beta (LXRb) (AID 2282981; active means hit-call score of the fitted dose curve at least 0.9, where 1 is the maximum); conditions: HepG2 Attagene TRANS GAL4-LXRb reporter, mRNA
# Chain of Oxysterols receptor LXR-beta (Homo sapiens) (P55055 whole entry, looked up, the tested form may be a part): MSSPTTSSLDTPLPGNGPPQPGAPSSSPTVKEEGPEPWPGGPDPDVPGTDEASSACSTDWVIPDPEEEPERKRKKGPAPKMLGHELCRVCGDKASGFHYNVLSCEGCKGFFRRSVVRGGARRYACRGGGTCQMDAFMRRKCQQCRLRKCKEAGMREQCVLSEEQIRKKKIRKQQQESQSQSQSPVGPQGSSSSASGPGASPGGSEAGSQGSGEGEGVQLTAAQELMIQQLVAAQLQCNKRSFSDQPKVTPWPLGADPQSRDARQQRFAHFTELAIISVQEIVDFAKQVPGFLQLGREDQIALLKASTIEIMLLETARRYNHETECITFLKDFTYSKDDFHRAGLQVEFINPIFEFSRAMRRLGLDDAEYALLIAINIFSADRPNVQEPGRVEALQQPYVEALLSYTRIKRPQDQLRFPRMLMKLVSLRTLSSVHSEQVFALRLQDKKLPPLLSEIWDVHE
# Summary of the method: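 Multiplexed reporter assay, HepG2, 24 h dosing. Fluorescence of labelled RT-PCR products after capillary electrophoresis gives transcript level; positive fitting direction relative to DMSO.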
# [4] = target: Hepatocyte nuclear factor 4-alpha (Homo sapiens) (UniProt P41235); assay: ATG_HNF4a_TRANS: Attagene TRANS-FACTORIAL HepG2 Assay for human Hepatocyte Nuclear Factor 4 alpha (HNF4a) (AID 2282982; active means hit-call score of the fitted dose curve at least 0.9, where 1 is the maximum); conditions: HepG2 HNF4a transactivation reporter, mRNA readout
# Chain of Hepatocyte nuclear factor 4-alpha (Homo sapiens) (P41235 whole entry, looked up, the tested form may be a part): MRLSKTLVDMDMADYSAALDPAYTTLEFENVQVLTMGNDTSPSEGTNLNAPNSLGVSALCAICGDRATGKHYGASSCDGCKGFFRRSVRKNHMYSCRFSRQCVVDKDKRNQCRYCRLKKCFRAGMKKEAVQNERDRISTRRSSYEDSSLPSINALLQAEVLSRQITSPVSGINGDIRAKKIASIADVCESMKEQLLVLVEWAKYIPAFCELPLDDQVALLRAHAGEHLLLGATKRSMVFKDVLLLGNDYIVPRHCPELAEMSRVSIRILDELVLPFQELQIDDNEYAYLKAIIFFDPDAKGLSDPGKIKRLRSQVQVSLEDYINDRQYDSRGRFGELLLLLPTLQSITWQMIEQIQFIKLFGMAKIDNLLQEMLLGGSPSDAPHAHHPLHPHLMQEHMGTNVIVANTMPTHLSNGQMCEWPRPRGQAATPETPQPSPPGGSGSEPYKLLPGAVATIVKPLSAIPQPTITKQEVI
# Summary of the method: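 Endpoint reflects transcriptional activation of a GAL4-UAS reporter by an HNF4a-GAL4 chimera in transfected HepG2 cells, 24 h post-dosing. Fluorescence from RT-PCR products separated by capillary electrophoresis; DMSO baseline.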
# [5] = ATG_M_06_TRANS: Attagene TRANS-FACTORIAL HepG2 Assay for M06 Transcription Factor (Internal Marker) (AID 2282983; active means hit-call score of the fitted dose curve at least 0.9, where 1 is the maximum); conditions: HepG2 Attagene TRANS M06 internal marker reporter
# Summary of the method: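 In this multiplexed HepG2 system, compounds are incubated 24 h with cells carrying GAL4-UAS reporter units. Reporter RNA is amplified and resolved by capillary electrophoresis, and induction is scored against DMSO.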
# [6] = ATG_M_32_TRANS: Attagene TRANS-FACTORIAL HepG2 Assay for M32 Transcription Factor (Internal Marker) (AID 2282984; active means hit-call score of the fitted dose curve at least 0.9, where 1 is the maximum;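 further: transcript level of a background control reporter unit measured by RT-PCR and capillary electrophoresis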); conditions: HepG2 Attagene TRANS M32 internal marker reporter
# Summary of the method: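 Internal-marker readout from a multiplexed transcription reporter panel. HepG2 cells were transfected with GAL4-UAS reporter units, treated 24 hours, and reporter transcript levels determined by fluorescence after RT-PCR and capillary separation.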
# [7] = target: Nuclear respiratory factor 1 (Homo sapiens) (UniProt Q16656); assay: ATG_NRF1_CIS: Attagene CIS-FACTORIAL HepG2 Assay for human Nuclear Respiratory Factor 1 (NRF1) Orphan Gene (AID 2282987); conditions: HepG2 NRF1 cis-element reporter, Attagene multiplex; actives raise or lower the signal
# Chain of Nuclear respiratory factor 1 (Homo sapiens) (Q16656 whole entry, looked up): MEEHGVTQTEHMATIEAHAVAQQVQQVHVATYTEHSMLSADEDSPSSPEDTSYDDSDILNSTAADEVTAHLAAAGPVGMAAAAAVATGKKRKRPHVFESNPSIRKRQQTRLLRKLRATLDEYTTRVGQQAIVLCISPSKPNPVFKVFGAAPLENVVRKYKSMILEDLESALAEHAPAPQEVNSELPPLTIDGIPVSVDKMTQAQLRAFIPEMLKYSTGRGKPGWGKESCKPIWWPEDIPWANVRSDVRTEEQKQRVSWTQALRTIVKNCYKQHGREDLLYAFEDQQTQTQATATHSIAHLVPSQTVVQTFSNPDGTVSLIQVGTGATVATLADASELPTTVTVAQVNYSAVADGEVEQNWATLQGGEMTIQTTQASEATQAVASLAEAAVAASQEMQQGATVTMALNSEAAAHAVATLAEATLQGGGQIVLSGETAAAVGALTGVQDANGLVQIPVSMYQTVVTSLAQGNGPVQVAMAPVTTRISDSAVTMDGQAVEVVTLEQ
# Summary of the method: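 Endogenous factor activity was captured via cis-element-driven reporter transcripts in HepG2 cells. Following 24 h chemical treatment, transcripts were quantified by RT-PCR and capillary electrophoresis.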
# [8] = ATG_NFI_CIS: Attagene CIS-FACTORIAL HepG2 Assay for human Nuclear Factor I (NFI) (AID 2282989); conditions: HepG2 cis-regulatory reporter, NFI response element transcription; actives raise or lower the signal
# Summary of the method: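 Reporter transcripts were measured by RT-PCR with fluorescent primer extension and capillary electrophoresis 24 h post-treatment. HepG2 cells carried transiently transfected cis-regulated reporter constructs reporting endogenous factor activity; gain or loss fitted against DMSO baseline.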
# [9] = target: Myc proto-oncogene protein (Homo sapiens) (UniProt P01106); assay: ATG_Myc_CIS: Attagene CIS-FACTORIAL HepG2 Assay for human Myelocytomatosis (Myc) Proto-Oncogene Transcription Factor (AID 2282990); conditions: HepG2, Attagene cis-reporter transcription factor activity; actives raise or lower the signal
# Chain of Myc proto-oncogene protein (Homo sapiens) (P01106 whole entry, looked up, the tested form may be a part): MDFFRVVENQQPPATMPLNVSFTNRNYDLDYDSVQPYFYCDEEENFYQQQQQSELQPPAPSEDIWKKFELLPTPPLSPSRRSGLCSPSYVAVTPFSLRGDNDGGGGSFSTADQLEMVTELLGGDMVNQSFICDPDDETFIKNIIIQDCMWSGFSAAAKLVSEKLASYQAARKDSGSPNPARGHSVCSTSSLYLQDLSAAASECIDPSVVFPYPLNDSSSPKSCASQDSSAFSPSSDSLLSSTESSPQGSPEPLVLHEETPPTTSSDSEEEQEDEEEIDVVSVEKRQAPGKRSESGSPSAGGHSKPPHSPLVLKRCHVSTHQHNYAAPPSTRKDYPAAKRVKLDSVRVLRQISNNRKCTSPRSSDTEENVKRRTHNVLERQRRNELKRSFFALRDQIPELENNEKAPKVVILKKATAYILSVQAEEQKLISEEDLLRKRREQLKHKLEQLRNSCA
# Summary of the method: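 Read-out: fluorescent reporter mRNA fragments resolved by capillary electrophoresis after RT-PCR. Human HepG2 liver cells carried transfected cis-element reporter units and were dosed for 24 h. Gain or loss of signal fitted relative to DMSO baseline.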
# [10] = ATG_NF_kB_CIS: Attagene CIS-FACTORIAL HepG2 Assay for human Nuclear Factor Kappa B (NF-kB) (AID 2282991); conditions: HepG2 Attagene cis-factorial NF-kB reporter mRNA; actives raise or lower the signal
# Summary of the method: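 After 24 h compound incubation, transfected HepG2 cells yield total RNA; reporter cDNA is PCR-amplified, end-labelled with 6-FAM, HpaI-digested and analysed on a genetic analyser. Endogenous factor activity, DMSO-referenced bidirectional fit.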
# [11] = ATG_NRF2_ARE_CIS: Attagene CIS-FACTORIAL HepG2 Assay for human Nuclear Factor Erythroid 2 Related Factor 2 (NFR2) response to Antioxidant Response Elements (ARE) (AID 2282992); conditions: HepG2 Attagene ARE/NRF2 reporter, transcription factor activity; actives raise or lower the signal;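 on AC50: reporter mRNA level measured by RT-PCR and capillary electrophoresis fluorescence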
# Summary of the method: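 Endogenous transcription factor activity in human liver HepG2 cells is tracked via a cis-element-driven reporter within a multiplexed set. mRNA induction is read by RT-PCR and capillary electrophoresis after 24 h, with DMSO as baseline.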
# [12] = ATG_Oct_MLP_CIS: Attagene CIS-FACTORIAL HepG2 Assay for human Octamer-Binding Transcription Factor (Oct) (AID 2282993); conditions: HepG2 Attagene cis-factorial Oct reporter, mRNA; actives raise or lower the signal
# Summary of the method: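 Readout is reporter transcript level from RT-PCR with fluorescent primer extension and capillary electrophoresis, fitted in both directions against DMSO. Transfected HepG2 reporter units report endogenous factor activity after 24 h dosing.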
# [13] = target: Cellular tumor antigen p53 (Homo sapiens) (UniProt P04637); assay: ATG_p53_CIS: Attagene CIS-FACTORIAL HepG2 Assay for human p53 Transcription Factor (AID 2282994); conditions: HepG2 p53 cis-element reporter, Attagene mRNA; actives raise or lower the signal
# Chain of Cellular tumor antigen p53 (Homo sapiens) (P04637 whole entry, looked up, the tested form may be a part): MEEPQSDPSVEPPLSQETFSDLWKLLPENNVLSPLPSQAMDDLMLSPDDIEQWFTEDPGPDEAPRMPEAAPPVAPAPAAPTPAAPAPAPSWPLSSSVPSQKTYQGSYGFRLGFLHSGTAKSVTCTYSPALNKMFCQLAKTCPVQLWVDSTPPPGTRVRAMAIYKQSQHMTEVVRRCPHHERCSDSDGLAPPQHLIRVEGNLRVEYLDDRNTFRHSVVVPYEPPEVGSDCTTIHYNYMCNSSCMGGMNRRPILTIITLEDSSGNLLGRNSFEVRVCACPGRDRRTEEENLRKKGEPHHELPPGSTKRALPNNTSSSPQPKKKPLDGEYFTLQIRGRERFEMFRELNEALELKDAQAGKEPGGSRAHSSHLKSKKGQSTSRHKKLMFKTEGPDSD
# Summary of the method: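 Steps: transfect HepG2 with multiplexed cis reporter constructs; dose chemicals 24 h; extract RNA, reverse-transcribe, PCR-amplify reporter sequences; FAM-label, HpaI-digest, resolve fragments by CE. Activity fitted both directions relative to DMSO.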
# [14] = target: Nuclear receptor subfamily 4 group A member 2 (Homo sapiens) (UniProt P43354); assay: ATG_NURR1_TRANS: Attagene TRANS-FACTORIAL HepG2 Assay for human Nuclear Receptor Related Protein 1 (NURR1) (AID 2282985; active means hit-call score of the fitted dose curve at least 0.9, where 1 is the maximum); conditions: HepG2 Attagene TRANS reporter, mRNA readout
# Chain of Nuclear receptor subfamily 4 group A member 2 (Homo sapiens) (P43354 whole entry, looked up): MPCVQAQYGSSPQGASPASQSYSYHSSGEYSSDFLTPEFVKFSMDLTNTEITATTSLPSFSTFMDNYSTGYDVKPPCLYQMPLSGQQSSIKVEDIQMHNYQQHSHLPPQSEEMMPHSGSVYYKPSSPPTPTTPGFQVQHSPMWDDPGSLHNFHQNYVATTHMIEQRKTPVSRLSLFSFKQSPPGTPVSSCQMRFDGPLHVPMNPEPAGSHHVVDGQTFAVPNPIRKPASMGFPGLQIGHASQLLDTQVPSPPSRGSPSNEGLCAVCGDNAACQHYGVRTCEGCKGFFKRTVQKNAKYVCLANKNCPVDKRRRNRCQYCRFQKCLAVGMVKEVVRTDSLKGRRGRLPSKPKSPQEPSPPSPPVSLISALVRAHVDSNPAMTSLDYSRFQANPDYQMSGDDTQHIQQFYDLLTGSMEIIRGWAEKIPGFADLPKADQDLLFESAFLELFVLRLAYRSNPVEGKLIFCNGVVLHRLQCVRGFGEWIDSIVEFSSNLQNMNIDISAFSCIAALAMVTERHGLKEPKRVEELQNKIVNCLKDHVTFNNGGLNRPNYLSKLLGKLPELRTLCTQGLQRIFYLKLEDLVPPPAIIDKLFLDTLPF
# Summary of the method: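 Endpoint: reporter mRNA increase relative to DMSO. HepG2 cells transfected with reporter units, treated 24 h; RNA processed by RT-PCR, labelling, HpaI digestion and capillary electrophoresis.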
# [15] = target: Transcriptional activator Myb (Homo sapiens) (UniProt P10242); assay: ATG_Myb_CIS: Attagene CIS-FACTORIAL HepG2 Assay for human Myeloblastosis (Myb) Proto-Oncogene Transcription Factor (AID 2282986); conditions: HepG2 Attagene CIS-FACTORIAL Myb reporter transcription; actives raise or lower the signal
# Chain of Transcriptional activator Myb (Homo sapiens) (P10242 whole entry, looked up): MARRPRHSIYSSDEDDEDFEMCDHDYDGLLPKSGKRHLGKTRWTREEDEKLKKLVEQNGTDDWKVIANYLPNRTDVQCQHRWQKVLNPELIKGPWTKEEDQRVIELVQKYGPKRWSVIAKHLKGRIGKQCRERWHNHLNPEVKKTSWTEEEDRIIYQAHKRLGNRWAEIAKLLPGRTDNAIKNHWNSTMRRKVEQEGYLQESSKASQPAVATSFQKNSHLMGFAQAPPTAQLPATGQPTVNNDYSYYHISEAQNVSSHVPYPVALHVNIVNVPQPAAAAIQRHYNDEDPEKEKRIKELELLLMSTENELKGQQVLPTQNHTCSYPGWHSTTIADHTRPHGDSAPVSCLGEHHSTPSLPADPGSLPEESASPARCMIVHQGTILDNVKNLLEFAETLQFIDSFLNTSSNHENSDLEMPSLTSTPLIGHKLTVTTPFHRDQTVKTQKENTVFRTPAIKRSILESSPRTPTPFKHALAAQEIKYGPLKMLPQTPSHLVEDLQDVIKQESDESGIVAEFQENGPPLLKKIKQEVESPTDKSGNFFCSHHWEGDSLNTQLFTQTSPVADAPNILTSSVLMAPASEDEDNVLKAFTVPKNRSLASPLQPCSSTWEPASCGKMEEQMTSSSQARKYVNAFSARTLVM
# Summary of the method: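 Multiplexed cis-reporter system in HepG2: transient transfection, 24 h treatment, mRNA readout by RT-PCR and capillary electrophoresis. Both increases and decreases are scored versus DMSO negative control.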
# [16] = BSK_3C_TissueFactor: BioMAP Diversity Plus: 3C Assay for Tissue Factor Biomarker Activity (AID 2282997); conditions: BioMAP 3C HUVEC, tissue factor biomarker readout; actives raise or lower the signal
# Summary of the method: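 Readout: Tissue Factor ELISA. Cells: human primary umbilical vein endothelium. Time: 24 h after dosing. Analysis: bidirectional fit, DMSO baseline.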
# [17] = BSK_3C_uPAR: BioMAP Diversity Plus: 3C Assay for Urokinase-type plasminogen activator receptor (uPAR) Biomarker Activity (AID 2282998); conditions: BioMAP 3C HUVEC, uPAR biomarker ELISA; actives raise or lower the signal
# Summary of the method: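 Cell-surface uPAR on HUVEC (3C system) read by ELISA at 24 h post-treatment, with DMSO as baseline and fitting in both directions. Parallel cultures stained with SRB to flag overt cytotoxicity.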
# [18] = BSK_3C_VCAM1: BioMAP Diversity Plus: 3C Assay for Vascular cell adhesion molecule 1 (VCAM1) Biomarker Activity (AID 2282999); conditions: BioMAP 3C HUVEC, VCAM1 ELISA, cytokine-stimulated; actives raise or lower the signal
# Summary of the method: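 HUVEC primary cells, 24 h compound exposure; VCAM-1 by ELISA; gain/loss of signal fitted bidirectionally vs DMSO baseline.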
# [19] = BSK_4H_Eotaxin3: BioMAP Diversity Plus: 4H Assay for Eotaxin 3 Biomarker Activity (AID 2283000); conditions: primary human endothelial cells (HUVEC); actives raise or lower the signal;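 on outcome: CCL26 protein level quantified by ELISA in parallel with SRB cytotoxicity check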
# Summary of the method: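 HUVEC, 24 h post-dose, ELISA for Eotaxin-3/CCL26. Gain or loss of signal fitted bidirectionally vs DMSO baseline.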
compound,measurement,setting,value
CC1=CCC2C(C1)C2(C)C (stereo unspecified),outcome,[1],inactive
same,outcome,[2],inactive
same,outcome,[3],inactive
same,outcome,[4],inactive
same,outcome,[5],inactive
same,outcome,[6],inactive
same,outcome,[7],inactive
same,outcome,[8],inactive
same,outcome,[9],inactive
same,AC50,[10],49.1 µM (active)
same,AC50,[11],48.8 µM (active)
same,outcome,[12],inactive
same,outcome,[13],inactive
CC(CC(C)(C)C)CC(C)(C)CC(C)(C)C (stereo unspecified),outcome,[1],inactive
same,outcome,[2],inactive
same,outcome,[3],inactive
same,outcome,[4],inactive
same,outcome,[5],inactive
same,outcome,[6],inactive
same,outcome,[14],inactive
same,outcome,[15],inactive
same,outcome,[7],inactive
same,outcome,[8],inactive
same,outcome,[9],inactive
same,outcome,[10],inactive
same,outcome,[11],inactive
same,outcome,[12],inactive
same,outcome,[13],inactive
Cc1cccc(C)c1C,outcome,[1],inactive
same,outcome,[2],inactive
same,outcome,[5],inactive
same,outcome,[6],inactive
same,outcome,[7],inactive
same,outcome,[8],inactive
same,outcome,[9],inactive
same,outcome,[10],inactive
same,outcome,[11],inactive
same,outcome,[12],inactive
same,outcome,[13],inactive
C=CC(=O)OCCn1c(=O)n(CCOC(=O)C=C)c(=O)n(CCOC(=O)C=C)c1=O,outcome,[1],inactive
same,outcome,[2],inactive
same,outcome,[3],inactive
same,outcome,[4],inactive
same,outcome,[5],inactive
same,outcome,[6],inactive
same,outcome,[15],inactive
same,outcome,[7],inactive
same,outcome,[8],inactive
same,outcome,[9],inactive
same,AC50,[11],0.811 µM (active)
same,AC50,[12],8.38 µM (active)
same,AC50,[13],24.3 µM (active)
c1ccc2c(c1)c1cccc3ccc4cccc2c4c31,outcome,[1],inactive
same,outcome,[2],inactive
same,outcome,[4],inactive
same,outcome,[6],inactive
same,outcome,[7],inactive
same,outcome,[8],inactive
same,outcome,[9],inactive
same,outcome,[10],inactive
same,outcome,[11],inactive
same,outcome,[12],inactive
same,outcome,[13],inactive
same,outcome,[16],inactive
same,outcome,[17],inactive
same,outcome,[18],inactive
same,outcome,[19],inactive
Cc1ccc2sc3cccc(C)c3c2c1,outcome,[1],inactive
same,outcome,[2],inactive
same,outcome,[4],inactive
same,outcome,[5],inactive
same,outcome,[15],inactive
same,outcome,[7],inactive
same,outcome,[8],inactive
same,outcome,[9],inactive
same,outcome,[10],inactive
same,outcome,[11],inactive
same,outcome,[12],inactive
same,outcome,[13],inactive
COC(=O)c1ccc(C)cc1,outcome,[1],inactive
same,outcome,[2],inactive
same,outcome,[3],inactive
same,outcome,[4],inactive
same,outcome,[5],inactive
same,outcome,[6],inactive
same,outcome,[14],inactive
same,outcome,[15],inactive
same,outcome,[7],inactive
same,outcome,[8],inactive
same,outcome,[9],inactive
same,outcome,[11],inactive
same,outcome,[12],inactive
same,outcome,[13],inactive
same,outcome,[16],inactive
same,outcome,[17],inactive
same,outcome,[18],inactive
same,outcome,[19],inactive
CC(C)c1ccc(C(C)C)cc1,outcome,[1],inactive
same,outcome,[2],inactive
same,outcome,[5],inactive
same,outcome,[6],inactive
same,outcome,[14],inactive
same,outcome,[15],inactive
same,outcome,[7],inactive
same,outcome,[8],inactive
same,outcome,[9],inactive
same,AC50,[11],162 µM (active)
same,outcome,[12],inactive
same,AC50,[13],158 µM (active)
same,AC50,[16],29.4 µM (active)
same,AC50,[17],31.6 µM (active)
same,AC50,[18],35.3 µM (active)
same,AC50,[19],36 µM (active)
O=C(O)C[C@H](O)C[C@H](O)/C=C/c1c(C2CC2)nc2ccccc2c1-c1ccc(F)cc1,outcome,[1],inactive
same,outcome,[2],inactive
same,outcome,[3],inactive
same,outcome,[4],inactive
same,outcome,[5],inactive
same,outcome,[6],inactive
same,outcome,[15],inactive
same,outcome,[7],inactive
same,outcome,[8],inactive
same,outcome,[9],inactive
same,AC50,[10],2.68 µM (active)
same,outcome,[11],inactive
same,outcome,[12],inactive
same,outcome,[13],inactive
same,outcome,[16],inactive
same,AC50,[17],0.289 µM (active)
same,outcome,[18],inactive
same,AC50,[19],0.198 µM (active)
